Experimental data: PMC7862700, “An all-to-all approach to the identification of sequence-specific readers for epigenetic DNA modifications on cytosine”

What was measured:
Assay in all cases: DAPPL (digital affinity profiling via proximity ligation, sequencing); 10 mM Tris-HCl pH 7.5, 50 mM NaCl, 1 mM DTT, 4% glycerol, room temperature, 30 min; GST-TFs on glutathione beads, 16-mer random dsDNA library, 0.1% formaldehyde crosslink after washing; high values mean tight binding
FLI1 = biological target: T1, FLI1 (Homo sapiens, UniProt Q01543 1-452); details: protein: recombinant; tags: N-terminal GST; dsDNA, one strand shown
T1 sequence: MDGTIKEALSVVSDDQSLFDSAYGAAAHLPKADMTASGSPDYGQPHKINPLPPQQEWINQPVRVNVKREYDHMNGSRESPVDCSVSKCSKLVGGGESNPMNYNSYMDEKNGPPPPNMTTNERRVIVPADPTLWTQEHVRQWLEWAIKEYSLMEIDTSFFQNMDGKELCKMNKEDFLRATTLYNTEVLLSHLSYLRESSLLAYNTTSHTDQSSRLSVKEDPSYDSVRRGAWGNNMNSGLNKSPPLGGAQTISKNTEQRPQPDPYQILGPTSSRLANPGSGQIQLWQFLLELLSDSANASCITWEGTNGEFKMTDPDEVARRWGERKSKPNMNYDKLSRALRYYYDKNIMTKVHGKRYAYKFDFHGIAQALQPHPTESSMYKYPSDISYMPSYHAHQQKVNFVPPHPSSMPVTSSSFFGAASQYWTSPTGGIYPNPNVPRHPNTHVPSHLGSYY
In short: (§1)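 Pools of DNA-barcoded human transcription factors, expressed in yeast as GST fusions on glutathione beads and combined with a tag-only sample, were incubated with 200 nmole of a 16-mer random double-stranded DNA library. Incubation took 30 min at room temperature in Tris/NaCl/DTT/glycerol buffer and was followed by washing, 0.1% formaldehyde crosslinking, proximity ligation (BsaI/T4 ligase, 1 h, 37 °C), PCR amplification and sequencing on an Illumina NextSeq500. Binding signal is the ratio of a hexamer's read frequency for a factor to its frequency for the tag-only sample.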

ELK1 = biological target: T2, ELK1 (Homo sapiens, UniProt P19419 1-428); details: protein: recombinant; tags: N-terminal GST; dsDNA, one strand shown
T2 sequence: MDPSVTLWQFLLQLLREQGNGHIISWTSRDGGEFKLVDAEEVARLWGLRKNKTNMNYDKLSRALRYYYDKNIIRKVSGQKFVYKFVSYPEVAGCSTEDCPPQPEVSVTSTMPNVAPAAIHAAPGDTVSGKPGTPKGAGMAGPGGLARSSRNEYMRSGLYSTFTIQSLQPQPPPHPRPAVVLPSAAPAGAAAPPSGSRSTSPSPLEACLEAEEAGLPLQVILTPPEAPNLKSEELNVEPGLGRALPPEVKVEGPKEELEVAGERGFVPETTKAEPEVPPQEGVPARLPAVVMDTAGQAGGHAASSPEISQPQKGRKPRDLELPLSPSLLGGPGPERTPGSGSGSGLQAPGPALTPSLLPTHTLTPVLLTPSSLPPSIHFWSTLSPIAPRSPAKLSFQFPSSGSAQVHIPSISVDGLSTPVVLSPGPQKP
In short: as §1

GABPA = biological target: T3, GABPA (Homo sapiens, UniProt Q06546 1-454); details: protein: recombinant; tags: N-terminal GST; dsDNA, one strand shown
T3 sequence: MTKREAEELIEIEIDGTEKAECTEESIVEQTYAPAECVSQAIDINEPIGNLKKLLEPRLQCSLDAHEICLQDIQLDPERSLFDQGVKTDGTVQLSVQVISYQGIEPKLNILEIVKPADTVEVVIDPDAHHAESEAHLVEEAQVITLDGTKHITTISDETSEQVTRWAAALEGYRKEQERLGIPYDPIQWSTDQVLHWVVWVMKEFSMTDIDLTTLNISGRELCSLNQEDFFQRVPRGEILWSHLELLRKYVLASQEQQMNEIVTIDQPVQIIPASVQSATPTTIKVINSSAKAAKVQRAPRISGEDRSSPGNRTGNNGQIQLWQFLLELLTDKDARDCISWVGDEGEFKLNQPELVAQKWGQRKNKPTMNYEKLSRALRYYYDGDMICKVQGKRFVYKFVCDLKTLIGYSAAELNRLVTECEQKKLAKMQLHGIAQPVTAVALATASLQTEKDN
In short: as §1

ERG = biological target: T4, ERG (Homo sapiens, UniProt P11308 1-479); details: protein: recombinant; tags: N-terminal GST; dsDNA, one strand shown
T4 sequence: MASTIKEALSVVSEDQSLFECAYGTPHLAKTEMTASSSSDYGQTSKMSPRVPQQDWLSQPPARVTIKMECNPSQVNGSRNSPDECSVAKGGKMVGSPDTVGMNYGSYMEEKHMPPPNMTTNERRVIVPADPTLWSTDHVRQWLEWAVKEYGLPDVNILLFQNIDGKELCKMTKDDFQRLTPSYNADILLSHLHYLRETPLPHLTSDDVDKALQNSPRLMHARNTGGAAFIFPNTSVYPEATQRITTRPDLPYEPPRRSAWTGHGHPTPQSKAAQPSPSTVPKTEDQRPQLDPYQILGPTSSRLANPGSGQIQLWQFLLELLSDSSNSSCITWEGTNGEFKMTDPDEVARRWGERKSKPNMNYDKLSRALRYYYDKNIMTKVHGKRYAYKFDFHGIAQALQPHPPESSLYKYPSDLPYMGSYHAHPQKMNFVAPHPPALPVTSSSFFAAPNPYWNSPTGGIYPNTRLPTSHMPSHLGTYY
In short: as §1

ELF1 = ELF1 (Homo sapiens, UniProt P32519 1-619); details: protein: recombinant; tags: N-terminal GST; dsDNA, one strand shown
Sequence of ELF1 (P32519 whole entry): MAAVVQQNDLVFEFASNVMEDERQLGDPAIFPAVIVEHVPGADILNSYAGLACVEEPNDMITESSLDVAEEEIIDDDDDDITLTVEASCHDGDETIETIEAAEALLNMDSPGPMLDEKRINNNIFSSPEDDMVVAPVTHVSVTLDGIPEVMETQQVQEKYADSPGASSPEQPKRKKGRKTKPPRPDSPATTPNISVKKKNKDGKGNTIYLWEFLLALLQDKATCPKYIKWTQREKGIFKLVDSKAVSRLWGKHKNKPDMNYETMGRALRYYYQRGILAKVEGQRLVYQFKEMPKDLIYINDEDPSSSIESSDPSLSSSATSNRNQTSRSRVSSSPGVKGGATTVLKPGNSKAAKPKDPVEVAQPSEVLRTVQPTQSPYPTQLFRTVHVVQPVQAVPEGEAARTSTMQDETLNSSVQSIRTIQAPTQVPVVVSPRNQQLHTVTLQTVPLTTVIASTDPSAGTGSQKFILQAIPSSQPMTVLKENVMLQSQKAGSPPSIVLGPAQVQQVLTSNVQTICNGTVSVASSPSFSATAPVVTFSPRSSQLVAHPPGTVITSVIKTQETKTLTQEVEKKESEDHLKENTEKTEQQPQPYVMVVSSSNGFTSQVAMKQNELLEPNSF
In short: as §1

EHF = biological target: T5, EHF (Homo sapiens, UniProt Q9NZC4 1-300); details: protein: recombinant; tags: N-terminal GST; dsDNA, one strand shown
T5 sequence: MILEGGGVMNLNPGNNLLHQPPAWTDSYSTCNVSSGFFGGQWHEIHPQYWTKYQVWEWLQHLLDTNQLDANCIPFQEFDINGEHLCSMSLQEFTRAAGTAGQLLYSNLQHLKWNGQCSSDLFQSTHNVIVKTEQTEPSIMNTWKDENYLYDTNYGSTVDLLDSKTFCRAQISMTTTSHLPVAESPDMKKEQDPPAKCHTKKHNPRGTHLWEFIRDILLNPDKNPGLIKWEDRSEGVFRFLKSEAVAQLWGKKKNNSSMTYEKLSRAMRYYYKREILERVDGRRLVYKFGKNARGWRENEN
In short: as §1

SPI1 = SPI1 (Homo sapiens, UniProt P17947 1-270); details: protein: recombinant; tags: N-terminal GST; dsDNA, one strand shown
In short: as §1

SPIB = SPIB (Homo sapiens, UniProt Q01892 1-262); details: protein: recombinant; tags: N-terminal GST; dsDNA, one strand shown
Sequence of SPIB (Q01892 whole entry): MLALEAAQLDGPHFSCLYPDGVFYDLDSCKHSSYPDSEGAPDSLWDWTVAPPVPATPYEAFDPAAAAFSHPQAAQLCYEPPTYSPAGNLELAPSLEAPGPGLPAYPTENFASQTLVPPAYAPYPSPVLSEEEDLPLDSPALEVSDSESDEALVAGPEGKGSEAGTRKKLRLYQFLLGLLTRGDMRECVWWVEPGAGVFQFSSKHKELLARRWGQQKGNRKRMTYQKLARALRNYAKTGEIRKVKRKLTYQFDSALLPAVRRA
In short: as §1

FEV = biological target: T6, FEV (Homo sapiens, UniProt Q99581 1-238); details: protein: recombinant; tags: N-terminal GST; dsDNA, one strand shown
T6 sequence: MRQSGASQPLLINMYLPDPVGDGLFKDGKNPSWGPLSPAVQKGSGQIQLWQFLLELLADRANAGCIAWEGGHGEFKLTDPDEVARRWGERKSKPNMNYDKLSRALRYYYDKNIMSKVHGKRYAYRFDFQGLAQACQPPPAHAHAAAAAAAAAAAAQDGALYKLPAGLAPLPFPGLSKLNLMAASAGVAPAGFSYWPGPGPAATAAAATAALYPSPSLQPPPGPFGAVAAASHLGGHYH
In short: as §1

ETV5 = ETV5 (Homo sapiens, UniProt P41161 1-510); details: protein: recombinant; tags: N-terminal GST; dsDNA, one strand shown
Sequence of ETV5 (P41161 whole entry): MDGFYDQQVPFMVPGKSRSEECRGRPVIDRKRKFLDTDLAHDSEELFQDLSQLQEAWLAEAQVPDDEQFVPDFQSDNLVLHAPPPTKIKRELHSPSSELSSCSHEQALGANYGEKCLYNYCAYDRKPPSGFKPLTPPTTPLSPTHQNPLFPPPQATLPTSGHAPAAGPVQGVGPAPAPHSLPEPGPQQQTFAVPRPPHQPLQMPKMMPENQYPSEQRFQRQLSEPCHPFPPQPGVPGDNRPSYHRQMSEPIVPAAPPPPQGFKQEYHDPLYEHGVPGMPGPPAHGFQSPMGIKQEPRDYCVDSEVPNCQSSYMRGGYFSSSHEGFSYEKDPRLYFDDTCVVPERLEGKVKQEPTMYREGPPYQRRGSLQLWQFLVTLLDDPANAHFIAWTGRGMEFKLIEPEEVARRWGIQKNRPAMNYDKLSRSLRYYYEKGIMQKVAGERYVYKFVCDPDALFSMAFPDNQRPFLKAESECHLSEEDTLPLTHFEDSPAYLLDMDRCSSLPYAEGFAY
In short: as §1

HSF1 = HSF1 (Homo sapiens, UniProt Q00613 1-529); details: protein: recombinant; tags: N-terminal GST; chain copies: 3; dsDNA, one strand shown
Sequence of HSF1 (Q00613 whole entry): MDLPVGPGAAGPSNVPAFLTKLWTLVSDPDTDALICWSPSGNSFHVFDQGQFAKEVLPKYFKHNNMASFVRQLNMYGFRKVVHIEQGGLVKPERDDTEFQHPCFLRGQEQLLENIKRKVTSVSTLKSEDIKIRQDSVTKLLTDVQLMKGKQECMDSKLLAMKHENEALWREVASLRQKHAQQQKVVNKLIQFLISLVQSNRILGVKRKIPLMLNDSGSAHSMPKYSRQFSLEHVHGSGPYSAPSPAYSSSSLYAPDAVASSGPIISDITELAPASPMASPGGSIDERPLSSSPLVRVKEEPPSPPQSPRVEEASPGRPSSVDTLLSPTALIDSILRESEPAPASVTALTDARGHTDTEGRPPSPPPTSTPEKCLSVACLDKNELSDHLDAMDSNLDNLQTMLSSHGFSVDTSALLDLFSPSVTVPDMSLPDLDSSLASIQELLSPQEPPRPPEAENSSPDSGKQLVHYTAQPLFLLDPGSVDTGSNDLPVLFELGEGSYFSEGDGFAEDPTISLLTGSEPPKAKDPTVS
In short: as §1

SPIC = biological target: T7, SPIC (Homo sapiens, UniProt Q8N5J4 1-248); details: protein: recombinant; tags: N-terminal GST; dsDNA, one strand shown
T7 sequence: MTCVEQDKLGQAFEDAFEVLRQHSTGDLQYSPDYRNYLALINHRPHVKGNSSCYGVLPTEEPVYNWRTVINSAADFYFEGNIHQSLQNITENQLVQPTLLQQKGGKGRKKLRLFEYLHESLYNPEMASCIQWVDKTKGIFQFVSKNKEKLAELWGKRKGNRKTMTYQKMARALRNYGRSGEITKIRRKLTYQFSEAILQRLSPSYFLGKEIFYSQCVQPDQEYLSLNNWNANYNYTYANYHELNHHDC
In short: as §1

ELF4 = ELF4 (Homo sapiens, UniProt Q99607 1-663); details: protein: recombinant; tags: N-terminal GST; dsDNA, one strand shown
Sequence of ELF4 (Q99607 whole entry): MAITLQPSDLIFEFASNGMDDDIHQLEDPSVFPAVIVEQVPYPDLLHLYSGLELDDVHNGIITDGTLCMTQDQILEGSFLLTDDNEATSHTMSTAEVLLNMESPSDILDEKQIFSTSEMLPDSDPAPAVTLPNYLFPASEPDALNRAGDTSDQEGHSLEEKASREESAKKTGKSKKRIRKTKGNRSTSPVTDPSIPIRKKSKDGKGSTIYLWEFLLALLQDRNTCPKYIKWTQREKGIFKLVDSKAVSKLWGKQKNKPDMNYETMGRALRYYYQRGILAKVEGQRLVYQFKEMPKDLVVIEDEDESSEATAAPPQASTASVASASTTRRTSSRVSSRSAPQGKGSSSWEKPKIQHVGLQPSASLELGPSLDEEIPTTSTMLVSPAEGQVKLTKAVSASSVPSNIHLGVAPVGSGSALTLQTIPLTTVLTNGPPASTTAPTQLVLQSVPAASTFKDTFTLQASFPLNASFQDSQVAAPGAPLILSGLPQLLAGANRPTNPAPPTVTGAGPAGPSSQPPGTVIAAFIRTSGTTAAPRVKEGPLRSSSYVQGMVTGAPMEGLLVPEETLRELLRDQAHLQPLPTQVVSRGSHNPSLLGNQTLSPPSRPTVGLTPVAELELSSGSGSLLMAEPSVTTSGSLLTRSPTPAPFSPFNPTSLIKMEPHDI
In short: as §1

ELK4 = biological target: T8, ELK4 (Homo sapiens, UniProt P28324-2 1-405); details: protein: recombinant; tags: N-terminal GST; dsDNA, one strand shown
T8 sequence: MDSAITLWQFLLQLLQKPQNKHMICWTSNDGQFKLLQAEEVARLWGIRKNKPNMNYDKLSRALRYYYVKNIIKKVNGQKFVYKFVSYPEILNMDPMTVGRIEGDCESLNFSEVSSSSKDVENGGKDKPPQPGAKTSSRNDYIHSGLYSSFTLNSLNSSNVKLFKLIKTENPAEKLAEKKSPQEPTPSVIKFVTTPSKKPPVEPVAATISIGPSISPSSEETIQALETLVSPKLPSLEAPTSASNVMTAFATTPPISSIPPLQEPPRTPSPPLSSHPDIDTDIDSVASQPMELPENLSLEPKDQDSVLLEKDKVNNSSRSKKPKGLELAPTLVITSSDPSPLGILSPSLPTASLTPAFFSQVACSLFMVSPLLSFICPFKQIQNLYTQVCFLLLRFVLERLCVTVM
In short: as §1

ETV2 = biological target: T9, ETV2 (Homo sapiens, UniProt O00321 1-342); details: protein: recombinant; tags: N-terminal GST; dsDNA, one strand shown
T9 sequence: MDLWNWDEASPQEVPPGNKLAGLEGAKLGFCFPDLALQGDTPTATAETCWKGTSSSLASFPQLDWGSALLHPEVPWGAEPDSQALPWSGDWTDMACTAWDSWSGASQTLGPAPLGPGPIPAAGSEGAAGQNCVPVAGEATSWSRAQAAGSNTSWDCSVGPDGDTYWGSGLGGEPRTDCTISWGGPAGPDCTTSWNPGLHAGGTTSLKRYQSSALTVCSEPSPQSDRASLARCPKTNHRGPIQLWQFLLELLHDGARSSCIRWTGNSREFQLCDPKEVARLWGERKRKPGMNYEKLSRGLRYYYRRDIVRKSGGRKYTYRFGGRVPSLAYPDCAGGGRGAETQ
In short: as §1

ELF3 = biological target: T10, ELF3 (Homo sapiens, UniProt P78545 1-371); details: protein: recombinant; tags: N-terminal GST; dsDNA, one strand shown
T10 sequence: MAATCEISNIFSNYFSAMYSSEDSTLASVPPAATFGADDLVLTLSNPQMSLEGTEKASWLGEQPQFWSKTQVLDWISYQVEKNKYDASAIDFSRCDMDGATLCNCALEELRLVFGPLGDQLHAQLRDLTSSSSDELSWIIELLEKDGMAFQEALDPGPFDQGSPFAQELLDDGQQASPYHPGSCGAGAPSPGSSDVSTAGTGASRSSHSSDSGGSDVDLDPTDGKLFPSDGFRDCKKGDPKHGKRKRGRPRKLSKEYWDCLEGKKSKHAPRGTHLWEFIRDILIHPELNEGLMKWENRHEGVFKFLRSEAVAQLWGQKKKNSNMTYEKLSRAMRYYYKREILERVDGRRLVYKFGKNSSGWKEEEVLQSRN
In short: as §1

CRX = CRX (Homo sapiens, UniProt O43186 1-299); details: protein: recombinant; tags: N-terminal GST; dsDNA, one strand shown
Sequence of CRX (O43186 whole entry): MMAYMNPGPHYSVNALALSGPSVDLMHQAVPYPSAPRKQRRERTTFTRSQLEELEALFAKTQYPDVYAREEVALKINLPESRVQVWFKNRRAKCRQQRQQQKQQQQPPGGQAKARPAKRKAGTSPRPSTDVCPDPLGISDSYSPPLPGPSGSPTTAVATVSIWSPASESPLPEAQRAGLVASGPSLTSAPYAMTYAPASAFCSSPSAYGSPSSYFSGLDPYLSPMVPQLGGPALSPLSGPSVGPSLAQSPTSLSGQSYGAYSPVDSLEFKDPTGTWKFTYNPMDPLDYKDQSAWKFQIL
In short: as §1

ETV1 = ETV1 (Homo sapiens, UniProt P50549 1-477); details: protein: recombinant; tags: N-terminal GST; dsDNA, one strand shown
Sequence of ETV1 (P50549 whole entry): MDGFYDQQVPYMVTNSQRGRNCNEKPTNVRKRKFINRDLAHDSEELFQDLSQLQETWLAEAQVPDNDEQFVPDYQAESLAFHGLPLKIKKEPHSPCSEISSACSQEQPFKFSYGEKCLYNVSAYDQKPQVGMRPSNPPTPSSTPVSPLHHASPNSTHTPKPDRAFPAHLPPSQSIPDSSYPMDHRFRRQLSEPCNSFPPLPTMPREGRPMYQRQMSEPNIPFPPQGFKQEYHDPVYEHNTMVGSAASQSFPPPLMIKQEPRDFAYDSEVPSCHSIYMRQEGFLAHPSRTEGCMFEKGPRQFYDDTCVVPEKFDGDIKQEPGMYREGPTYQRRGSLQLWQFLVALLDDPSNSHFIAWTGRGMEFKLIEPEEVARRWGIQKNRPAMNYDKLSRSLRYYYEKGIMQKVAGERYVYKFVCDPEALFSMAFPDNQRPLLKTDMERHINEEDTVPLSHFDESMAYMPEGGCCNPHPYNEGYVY
In short: as §1

CCGAAA was tested. Which binding signal (FLI1) did it give?
The binding signal was 1.25 fold enrichment (6-mer frequency, TF over GST control).

And the binding signal (ELK1)?
The binding signal was 1.23 fold enrichment (6-mer frequency, TF over GST control).

And the binding signal (GABPA)?
The binding signal was 1.33 fold enrichment (6-mer frequency, TF over GST control).

And the binding signal (ERG)?
Its binding signal is 1.2 fold enrichment (6-mer frequency, TF over GST control).

And the binding signal (ELF1)?
Its binding signal is 1.25 fold enrichment (6-mer frequency, TF over GST control).

And the binding signal (EHF)?
Its binding signal is 1.22 fold enrichment (6-mer frequency, TF over GST control).

And the binding signal (SPI1)?
The binding signal was 1.21 fold enrichment (6-mer frequency, TF over GST control).

And the binding signal (SPIB)?
Its binding signal is 1.26 fold enrichment (6-mer frequency, TF over GST control).

What about the binding signal (FEV) of the same sequence?
The binding signal was 1.17 fold enrichment (6-mer frequency, TF over GST control).

And the binding signal (ETV5)?
Its binding signal is 1.25 fold enrichment (6-mer frequency, TF over GST control).

And the binding signal (HSF1)?
Its binding signal is 1.73 fold enrichment (6-mer frequency, TF over GST control).

What about the binding signal (SPIC) of the same sequence?
Its binding signal is 1.31 fold enrichment (6-mer frequency, TF over GST control).

And the binding signal (ELF4)?
Its binding signal is 1.2 fold enrichment (6-mer frequency, TF over GST control).

What about the binding signal (ELK4) of the same sequence?
Its binding signal is 1.14 fold enrichment (6-mer frequency, TF over GST control).

What about the binding signal (ETV2) of the same sequence?
The binding signal was 1.27 fold enrichment (6-mer frequency, TF over GST control).

And the binding signal (ELF3)?
The binding signal was 1.17 fold enrichment (6-mer frequency, TF over GST control).

What about the binding signal (CRX) of the same sequence?
The binding signal was 1.28 fold enrichment (6-mer frequency, TF over GST control).

What about the binding signal (ETV1) of the same sequence?
Its binding signal is 1.23 fold enrichment (6-mer frequency, TF over GST control).
